# Measured values: PubChem BioAssay (NCATS)
# Values without a mark were called inactive. Inconclusive results are not listed. Where a call stands in place of a potency, no number is given. Calls of active or inactive are those of the source. Calls come from the whole dose curve; as a rule, active = well fitted curve in the direction sought with a large enough effect; inconclusive = small, poorly fitted or top-dose-only effect, or another doubt; inactive = no such curve, though single readings can be large; an effect the other way counts as inactive or inconclusive.
# Columns and labels:
# [1] = qHTS to identify inhibitors of the type 1 interferon - major histocompatibility complex class I in skeletal muscle: primary screen against the NCATS Mechanism Interrogation Plate v5.0 (MIPE) Libary (AID 1347411); details: iHSKM cells + IFN-b, HiBiT-tagged MHC-I luminescence, 24 h; series mostly up to 45.8 µM; note: nearly all actives have a fitted effect of over 65% in size; note: potency is the fitted concentration of half-maximal effect
# Method in brief: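 Seed engineered human myoblasts (HLA-B HiBit) in medium without dexamethasone containing 4 ng/ml IFN-beta; after 1 hr add compound titrations (top 46 uM final). Incubate 24 hrs at 37 C, lyse 10 min with HiBiT reagent, read luminescence.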
# [2] = qHTS to identify inhibitors of the type 1 interferon - major histocompatibility complex class I in skeletal muscle: primary screen against the NCATS LOPAC collection (AID 1347405); details: iHSKM muscle cells, IFN-b-induced MHC-I HiBiT luminescence, 24 h; series mostly up to 45.9 µM;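 note: human myoblasts with HiBiT tag on endogenous HLA-B stimulated by IFN-beta; lytic HiBiT luminescence reporting HLA-B protein level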; note: potency is the fitted concentration of half-maximal effect
# Method in brief: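 First, engineered myoblasts carrying HLA-B-HiBiT were seeded in medium lacking dexamethasone with 4 ng/ml IFN-beta. After 1 hr, compounds were pinned in (top 46 uM final, 7 points). After 24 hrs at 37 C, luminescence was measured following 10 min lysis.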
# [3] = qHTS for inhibitors of adenylyl cyclases using a fission yeast platform: a pilot screen against the NCATS LOPAC library (AID 1347410); details: S. pombe CHP2027, fbp1-GFP fluorescence, 18 h, yeast expressing mammalian AC9 and human GNAS; series mostly up to 57.5 µM
# Method in brief: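 GFP from fbp1-GFP reporter, read by Acumen laser cytometry, indicates AC inhibition in fission yeast expressing AC9, GNAS and PDE4D2. Cells grown 18 h in the dark at 30C with compounds, final up to 57 uM.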
# [4] = molecular target: Protein phosphatase 1D (Homo sapiens) (UniProt O15297); test: RapidFire Mass Spectrometry qHTS Assay for Modulators of WT P53-Induced Phosphatase 1 (WIP1) (AID 1347424); details: WIP1 dephosphorylation of phosphopeptide, RapidFire MS; series mostly up to 63 µM;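 note: amount of dephosphorylated VEPPL-S-QETFS peptide product formed by WIP1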; note: potency is the fitted concentration of half-maximal effect
# Method in brief: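 RapidFire mass spectrometry measured dephosphorylated peptide after 5 min room-temperature reaction of 2 uM VEPPL-pS-QETFS with 10 nM WIP1 (50 mM Tris-HCl pH 7.5, 30 mM MgCl2, 0.1 mM EGTA, BSA), following 1 hr compound preincubation; 1 uM isotope-labelled product standard.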
# [5] = molecular target: Protein phosphatase 1D (Homo sapiens) (UniProt O15297); test: Rhodamine-PBP qHTS Assay for Modulators of WT P53-Induced Phosphatase 1 (WIP1) (AID 1347425); details: recombinant WIP1, Rhodamine-PBP phosphate fluorescence, real-time; series mostly up to 57.5 µM
# Method in brief: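 WIP1 (5 nM final) was preincubated with compound for 1 hour at room temperature. It then dephosphorylated 10 uM VEPPL-pS-QETFS peptide in Tris-HCl pH 7.5 with 30 mM MgCl2. Released Pi was detected by 10 uM Rh-PBP fluorescence (ex 525/em 598 nm) read at 1-min intervals for 11 min, as delta f1 - f0.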
# [6] = molecular target: Luciferin 4-monooxygenase (Photinus pyralis) (UniProt P08659); test: Firefly luciferase counterscreen qHTS: Assay Interference Panel against the NCATS CANVASS Library (AID 1347363); details: purified firefly luciferase, luminescence inhibition, 5 min; series mostly up to 57.5 µM
# Method in brief: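 Luminescence inhibition readout: compounds (11-point qHTS) sat 15 min at room temperature with substrate mix (0.013 mM luciferin and ATP), then firefly luciferase was added and signal read 5 min later.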
# [7] = KB-8-5-11 Cancer Cell Toxicity qHTS against the NCATS CANVASS Library (AID 1347364); details: KB-8-5-11 MDR cells viability, CellTiter-Glo, 72 h; note: potency is the fitted concentration of half-maximal effect; nearly all actives have a fitted effect of over 75% in size
# Method in brief: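 Terse: KB-8-5-11, 500 cells/well, 72 hr, 37C/5% CO2, 11-pt titration, CellTiter-Glo readout; confirmatory runs ± 1uM tariquidar in medium.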
# [8] = KB-3-1 Cancer Cell Toxicity qHTS against the NCATS CANVASS Library (AID 1347366); details: KB-3-1 viability, CellTiter-Glo luminescence, 72 h; note: potency is the fitted concentration of half-maximal effect; nearly all actives have a fitted effect of over 75% in size
# Method in brief: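 CellTiter-Glo luminescence measured viability after 72 h at 37C. KB-3-1 cells were seeded at 500 per well in DMEM/10% FBS.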
# [9] = qHTS for ATAD5 Agonist screened against the NCATS CANVASS Library (AID 1347367); details: HEK293T ATAD5-luciferase reporter, luminescence, 16 h; series mostly up to 46.1 µM;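 note: luciferase reporter driven by ATAD5 which rises upon DNA damage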
# Method in brief: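 Genotoxicity via ATAD5-luciferase luminescence after 16 h compound exposure (11-point series) at 37C in HEK293T-ATAD5 cells. CellTiter-Fluor viability read precedes the luminescence read; MMS serves as positive control.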
# [10] = qHTS for ATAD5 Antagonist screened against the NCATS CANVASS Library (AID 1347370); details: HEK293T-ATAD5-luc, 5-FUrd stimulated, luminescence, 16 h; note: potency is the fitted concentration of half-maximal effect; nearly all actives have a fitted effect of over 65% in size
# Method in brief: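 Compounds (11-point) co-dosed with 10 µM 5-FUrd for 16 h at 37 °C onto HEK293T-ATAD5 luciferase reporter cells. Viability measured by CellTiter-Fluor fluorescence, then ATAD5 reporter signal by luminescence.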
# [11] = molecular target: Nuclear receptor subfamily 1 group I member 3 (Homo sapiens) (UniProt Q14994); test: qHTS for Constitutive Androstane Receptor (CAR) Agonist screened against the NCATS CANVASS Library (AID 1347373); details: HepG2-hCAR-CYP2B6 luciferase reporter, ONE-Glo luminescence; series mostly up to 46.1 µM;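 note: every well also contained 1.5 µM PK11195 alongside the test compound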
# Method in brief: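 Cells were plated and allowed to attach for 4hr, then dosed with compound in an 11-point series alongside 1.5uM PK11195. After 24hr at 37C, viability was measured fluorometrically and CAR-driven CYP2B6 reporter luminescence was recorded.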
# [12] = 10-beta competent E. coli microbial cell viability qHTS against the NCATS CANVASS Library (AID 1347376); details: E. coli 10-beta viability, BacTiter-Glo ATP luminescence, overnight; series mostly up to 46.1 µM
# Method in brief: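 Bacterial suspension diluted to 0.2 OD was dosed with compounds, 11-point series, then held overnight at 37C. BacTiter-Glo reagent was added, and after 20 min at room temperature ATP-dependent luminescence was measured.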
# [13] = qHTS for Antimalaria activity screened against the NCATS CANVASS Library (AID 1347380); note: potency is the fitted concentration of half-maximal effect; nearly all actives have a fitted effect of over 40% in size; details: P. falciparum Dd2 growth, SYBR Green fluorescence, 72 h
# Method in brief: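 Compounds are titrated over 11 concentrations onto Dd2 parasite cultures (0.3% parasitemia, 2.5% hematocrit). Growth over 72 h at 37C in low oxygen is measured as SYBR Green DNA fluorescence after lysis.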
# [14] = Inflammasome Signaling qHTS Counterscreen: IL-1-beta AlphaLISA counterscreen against the NCATS CANVASS Library (AID 1347381); details: Purified IL-1beta AlphaLISA signal interference counterscreen; series mostly up to 57.5 µM;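 note: cell-free check with purified IL-1β in medium and no THP-1 cells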
# Method in brief: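 Purified IL-1-beta (4 pg/well) + compound, 11-pt conc. series; acceptor beads 6 ug/mL + biotin-Ab 0.6 nM final, 1 h RT; SA-donor 24 ug/ml final, 30 min dark RT; read ex 680/em 615.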
# [15] = qHTS for Activators of p53 Stress Response Pathway screened against the NCATS CANVASS Library (AID 1347388); details: p53RE-bla HCT-116, beta-lactamase reporter, 16 h; note: potency is the fitted concentration of half-maximal effect
# Method in brief: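 Beta-lactamase reporter driven by p53 response elements in HCT-116 cells, read as the 460 nm/530 nm emission ratio after CCF4 loading, following 16 h of exposure to an 11-point series. Cell viability was measured in the same wells by CellTiter-Glo luminescence.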
# [16] = qHTS assay for small molecule disruptors of mitochondrial membrane potential screened against the NCATS CANVASS Library (AID 1347389); details: HepG2 mitochondrial membrane potential, m-MPI red/green ratio, 1.5 h; note: potency is the fitted concentration of half-maximal effect; nearly all actives have a fitted effect of over 60% in size
# Method in brief: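 Mitochondrial depolarization in HepG2 cells is scored as a falling aggregate-to-monomer fluorescence ratio after 1 hr compound exposure and 30 min staining with Mito-MPS dye at 37C, each compound tested as an 11-point titration.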
# [17] = qHTS for activators of Nrf2/ARE signaling pathway screened against the NCATS CANVASS Library (AID 1347391); details: ARE-bla HepG2, beta-lactamase reporter, 16 h; series mostly up to 46.1 µM; note: nearly all actives have a fitted effect of over 60% in size
# Method in brief: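 Beta-lactamase reporter signal, read as 460 and 530 nm emission under 405 nm excitation after 2 h CCF4 loading, reflected ARE activation in HepG2 cells treated 16 h with an 11-point series.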
# [18] = Vero-766 cells viability qHTS against the NCATS CANVASS Library: Counterscreen for Zika virus inhibition assay (AID 1347394); details: Vero 766 viability, CellTiter-Glo luminescence, 72 h; note: potency is the fitted concentration of half-maximal effect; nearly all actives have a fitted effect of over 60% in size
# Method in brief: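 CellTiter Glo luminescence measured cytotoxicity after 72 h at 37C in uninfected Vero 766 cells, plated at 1000 cells/well. Compounds were applied in an 11-point series. Wells without cells defined 100% inhibition.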
# [19] = Redox Reaction Profiling qHTS: Assay Interference Panel against the NCATS CANVASS Library (AID 1347401); details: resazurin-DTT redox cycling, fluorescence, 15 min; series mostly up to 57.1 µM
# Method in brief: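 Redox-cycling liability assessed as DTT-driven conversion of resazurin (5 uM, with 200 uM DTT, HEPES pH 7.3) to fluorescent resorufin. Fluorescence at 525/598 nm measured initially and after 15 min dark incubation.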
# [20] = qHTS to identify inhibitors of the type 1 interferon - major histocompatibility complex class I in skeletal muscle: primary screen against the NCATS Pharmaceutical Collection (AID 1347407); details: human skeletal muscle cells, IFN-b-induced MHC-I HiBiT luminescence, 24 h; series mostly up to 45.9 µM;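 note: luminescence of HiBiT knocked into endogenous HLA-B as interferon-induced MHC class I level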
# Method in brief: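 Compounds […] were added to CRISPR-engineered HLA-B-HiBiT C25cl48 human myoblasts with 4.0 ng/ml IFN-beta. After 24 hrs at 37 C, cells were lysed and HiBiT luminescence measured.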
# Chain of Protein phosphatase 1D (Homo sapiens) (O15297 whole entry, looked up): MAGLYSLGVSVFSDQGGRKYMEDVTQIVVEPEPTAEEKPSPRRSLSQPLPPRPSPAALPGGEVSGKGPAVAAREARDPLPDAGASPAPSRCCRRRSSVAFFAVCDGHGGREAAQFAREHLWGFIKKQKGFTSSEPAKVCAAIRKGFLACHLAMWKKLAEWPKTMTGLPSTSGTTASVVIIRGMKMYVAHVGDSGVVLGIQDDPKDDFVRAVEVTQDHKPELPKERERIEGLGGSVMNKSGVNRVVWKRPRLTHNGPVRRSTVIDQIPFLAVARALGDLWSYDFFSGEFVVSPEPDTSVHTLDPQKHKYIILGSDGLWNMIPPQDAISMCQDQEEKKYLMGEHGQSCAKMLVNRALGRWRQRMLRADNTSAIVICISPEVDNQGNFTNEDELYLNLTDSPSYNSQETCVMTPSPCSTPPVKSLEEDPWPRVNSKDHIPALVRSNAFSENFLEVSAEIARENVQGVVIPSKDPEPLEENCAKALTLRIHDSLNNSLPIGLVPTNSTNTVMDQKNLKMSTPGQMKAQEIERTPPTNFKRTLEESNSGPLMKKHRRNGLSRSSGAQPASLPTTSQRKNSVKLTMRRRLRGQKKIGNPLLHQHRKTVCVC
# Chain of Nuclear receptor subfamily 1 group I member 3 (Homo sapiens) (Q14994 whole entry, looked up): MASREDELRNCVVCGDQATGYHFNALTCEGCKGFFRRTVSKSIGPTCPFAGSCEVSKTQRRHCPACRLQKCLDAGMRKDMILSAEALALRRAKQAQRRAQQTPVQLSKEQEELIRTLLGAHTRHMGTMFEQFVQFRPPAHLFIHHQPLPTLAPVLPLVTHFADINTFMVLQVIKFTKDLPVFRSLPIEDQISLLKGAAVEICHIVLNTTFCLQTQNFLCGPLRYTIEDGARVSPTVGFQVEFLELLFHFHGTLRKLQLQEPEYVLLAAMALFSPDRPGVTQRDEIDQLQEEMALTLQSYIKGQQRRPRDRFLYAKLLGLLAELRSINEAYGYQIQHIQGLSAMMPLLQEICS
# Chain of Luciferin 4-monooxygenase (Photinus pyralis) (P08659 whole entry, looked up): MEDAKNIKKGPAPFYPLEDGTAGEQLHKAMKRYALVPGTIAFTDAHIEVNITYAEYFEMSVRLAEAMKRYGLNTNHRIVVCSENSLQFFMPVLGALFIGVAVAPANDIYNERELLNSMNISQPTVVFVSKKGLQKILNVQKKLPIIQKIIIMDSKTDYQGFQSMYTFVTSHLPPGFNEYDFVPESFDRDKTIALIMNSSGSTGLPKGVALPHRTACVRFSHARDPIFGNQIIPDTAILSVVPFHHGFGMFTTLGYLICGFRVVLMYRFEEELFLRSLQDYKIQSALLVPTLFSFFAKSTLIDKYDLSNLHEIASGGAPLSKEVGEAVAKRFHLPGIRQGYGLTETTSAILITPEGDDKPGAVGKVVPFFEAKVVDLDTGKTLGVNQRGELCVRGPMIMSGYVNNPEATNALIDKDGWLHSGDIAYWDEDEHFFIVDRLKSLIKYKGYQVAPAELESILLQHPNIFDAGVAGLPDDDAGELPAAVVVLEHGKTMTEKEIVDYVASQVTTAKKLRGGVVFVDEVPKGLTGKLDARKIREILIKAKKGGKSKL
smiles,measurement,setting,value
COc1ccc(-c2cnc3c(-c4cccc5ncccc45)cnn3c2)cc1,Potency,[1],inactive
Cc1[nH]c(/C=C2\C(=O)Nc3ccc(S(=O)(=O)N(C)c4cccc(Cl)c4)cc32)c(C)c1C(=O)N1CCN(C)CC1,Potency,[1],16.5 µM (active)
C[C@H](CN(C)C)Oc1nc(Nc2cc3cccc(Cl)c3cn2)cnc1C#N,Potency,[1],inactive
O=C(NC[C@H](O)CN1CCc2ccccc2C1)c1ccnc(NC2CCC2)c1,Potency,[1],inactive
N#Cc1ccnc(Nc2cc(C3CCN(C4COC4)CC3)cc(N3CCC(F)(F)C3)n2)c1,Potency,[1],2.34 µM (active)
COC1CCN(C(=O)c2cc(Cc3n[nH]c(=O)c4ccccc34)ccc2F)CC1,Potency,[1],inactive
CC(C)(CNC(=O)c1cccc(-c2noc(C(F)(F)F)n2)c1)c1coc(-c2ccccc2)n1,Potency,[1],inactive
CN(C)N(C)C(=O)[C@@]1(Cc2ccccc2)CCCN(C(=O)[C@@H](Cc2c[nH]c3ccccc23)NC(=O)C(C)(C)N)C1,Potency,[1],inactive
Cn1cc(-c2ccc3c(c2)CCN3C(=O)Cc2cccc(C(F)(F)F)c2)c2c(N)ncnc21,Potency,[1],inactive
CN[C@H]1CC[C@@H](c2ccc(Cl)c(Cl)c2)c2ccccc21,Potency,[2],28.2 µM (active)
same,outcome,[3],inactive
same,Potency,[4],inactive
same,outcome,[5],inactive
CCN(c1cc(-c2ccc(CN3CCOCC3)cc2)cc(C(=O)NCc2c(C)cc(C)[nH]c2=O)c1C)C1CCOCC1,Potency,[1],inactive
CC(C)NC(=O)N1CC[C@H](N=C2Nc3cc(F)ccc3N(CC(F)F)c3ccc(Cl)cc32)C1,"activity change, negative = inhibition",[1],-19.9% [at 8.44 µM]
O=C(N[C@H]1CCC[C@H](CO)C1)C1CCN(c2nc3cc(Cl)c(-c4ccc(Cl)cc4)cc3o2)CC1,Potency,[1],inactive
CN1CCN(C2CCN(C(=O)Nc3cc(Oc4ccc(NC(=O)C5(C(=O)Nc6ccc(F)cc6)CC5)c(F)c4)ccn3)CC2)CC1,Potency,[1],20.8 µM (active)
COc1cc(S(C)(=O)=O)ccc1Nc1nc2ccc(-c3ccc(NC(=O)[C@H](C)c4ccc(F)cc4)cc3)cn2n1,Potency,[1],inactive
O=C1Nc2nc(-c3c(O)cccc3OCC3CC3)cc([C@@H]3CCCNC3)c2CO1,Potency,[1],3.7 µM (active)
COc1cc2c(cc1OCCCN1CCCC1)N=C(N)C21CCC1,Potency,[1],inactive
COc1ccc(-c2c(C)nn3c(NCCN4CCOCC4)cc(C)nc23)cc1OC,Potency,[1],inactive
CN1CCN(c2ccc(-c3cccc(CN4CCOCC4)c3)cc2NC(=O)c2c[nH]c(=O)cc2C(F)(F)F)CC1,Potency,[1],inactive
Cc1cc(C(=O)Nc2cc(Nc3ccc4c(/C=C/c5ccccn5)n[nH]c4c3)ccc2F)n(C)n1,Potency,[1],29.4 µM (active)
COC(=O)N1CC2(CC2)C[C@H](C(=O)NO)[C@H]1C(=O)N1CCN(c2ccccc2)CC1,Potency,[1],inactive
C=CCNC1=C2C[C@@H](C)C[C@H](OC)[C@H](O)[C@@H](C)/C=C(\C)[C@H](OC(N)=O)[C@@H](OC)/C=C\C=C(/C)C(=O)NC(=CC1=O)C2=O,Potency,[1],0.829 µM (active)
C[C@@H]1CN(CC(=O)N2CC(C)(C)c3ncc(Cc4ccc(F)cc4)cc32)[C@@H](CN2CCOC[C@H]2C)CN1,Potency,[1],inactive
CCCC(CCC)C(=O)Nc1ccn([C@@H]2O[C@H](CO)[C@@H](O)C2(F)F)c(=O)n1,Potency,[1],inactive
CC(C)CC(=O)c1c(O)cc2c(c1O)C(CC(C)C)C1=C(O2)C(C)(C)C(=O)C(C)(C)C1=O (configuration not stated),outcome,[6],inactive
same,Potency,[7],16.6 µM (active)
same,Potency,[8],26.4 µM (active)
same,outcome,[9],inactive
same,Potency,[10],20.9 µM (active)
same,outcome,[11],inactive
same,outcome,[12],inactive
same,Potency,[13],0.594 µM (active)
same,outcome,[14],inactive
same,Potency,[15],20.9 µM (active)
same,Potency,[16],3.31 µM (active)
same,outcome,[17],inactive
same,Potency,[18],6.6 µM (active)
same,outcome,[19],inactive
NCCCC(=O)O,Potency,[2],inactive
same,outcome,[3],inactive
Oc1cccc(-c2c3nc(c(-c4cccc(O)c4)c4ccc([nH]4)c(-c4cccc(O)c4)c4nc(c(-c5cccc(O)c5)c5ccc2[nH]5)CC4)C=C3)c1,outcome,[20],inactive
same,Potency,[4],1.58 µM (active)
O=C(c1c(F)ccc(NS(=O)(=O)N2CC[C@@H](F)C2)c1F)c1c[nH]c2ncc(-c3cnc(C4CC4)nc3)cc12,Potency,[1],inactive
C[C@@H](c1ccc2nccn2c1)n1nnc2ncc(-c3cnn(C)c3)nc21,Potency,[1],inactive
